# High-throughput results from PubChem.
# Compounds with a hit are over-represented: about 3.5% of the library has one in this group of screens.
# FBW7 activator – activators of human E3 ligase FBW7 | actives 0.13% (n = 650,000) | normalized activity (activation), % at 26.1 µM | AID 1259310 | Q969H0 | AlphaScreen FBW7–phospho-cyclin E peptide binding, activator screen; in the data active = normalized activity above about 1.9%;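 also: purified mutant Fbw7 with reduced substrate affinity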
# MITF primary – human MITF inhibition, primary screen. O75030. AlphaScreen MITF homodimerization, bead proximity signal. inhibition, % at 2.6 µM. actives 0.91% (n = 650,000); in the data active = inhibition above about 50%;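 also: 0% = vehicle wells with protein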
# Target sequence (O75030 whole entry, looked up): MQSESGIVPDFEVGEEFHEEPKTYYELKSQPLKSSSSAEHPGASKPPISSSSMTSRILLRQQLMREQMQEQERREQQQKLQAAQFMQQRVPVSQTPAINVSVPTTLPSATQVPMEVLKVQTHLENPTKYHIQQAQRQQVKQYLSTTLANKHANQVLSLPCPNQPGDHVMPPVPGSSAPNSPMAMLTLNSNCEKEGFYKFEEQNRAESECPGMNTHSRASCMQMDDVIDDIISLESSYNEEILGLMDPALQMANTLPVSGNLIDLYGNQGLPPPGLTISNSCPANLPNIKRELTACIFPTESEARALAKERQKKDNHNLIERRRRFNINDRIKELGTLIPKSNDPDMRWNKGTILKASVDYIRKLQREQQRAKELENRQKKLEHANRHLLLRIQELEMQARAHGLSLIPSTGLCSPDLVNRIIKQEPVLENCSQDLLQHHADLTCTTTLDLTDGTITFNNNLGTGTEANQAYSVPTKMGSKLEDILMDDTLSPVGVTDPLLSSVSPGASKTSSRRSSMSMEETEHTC
# TEAD-YAP inh – TEAD-YAP interaction inhibition. inhibition, % at 9.12 µM. HEK-TIYL cells, TEAD-Gal4/YAP UAS-luciferase luminescence. actives 1.4% (n = 640,000); in the data active = inhibition above about 32%;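 also: 0% = median of test compound wells and 100% = reference inhibitor wells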
# GPR151 activ – activates the human receptor GPR151; actives 1% (n = 650,000); Q8TDV0; activation, % at 11.2 µM; PathHunter beta-arrestin GPR151 cells, luminescence; in the data active = activation above about 4.9%;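 also: 0% = median of compound wells and 100% = cells with positive control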
# * marks the source's active call; other numbers are inactive results.
SMILES,FBW7 activator,MITF primary,TEAD-YAP inh,GPR151 activ
COc1ccc(CC(=O)N2CCC(c3nc(C)ncc3-c3ccncc3)CC2)cc1,2.4*,16.6,-17.4,0.0
COc1ccc(-c2cc(=O)oc3c(OC)c(OC)ccc23)cc1,0.0,-3.3,55.6*,-1.4
N#Cc1ccc(NC(=O)c2cc(-c3ccc(Cl)cc3)on2)cc1,0.0,-6.2,8.1,-0.6
COc1cccc(C2CC(=O)N3C(=C2C#N)SCC3(O)c2cccc(OC)c2)c1 (stereo unspecified),-0.3,-16.1,51.0*,0.8
COc1ccc(-n2nc(C(=O)NCC(=O)N3CCC(Cc4ccccc4)CC3)c3ccccc3c2=O)cc1,0.1,11.2,32.7*,1.5
CC(C)N1CCc2c(sc(NC(=O)Cc3ccccc3)c2C(N)=O)C1,0.6,2.4,-14.5,-0.2
CCc1ccccc1Nc1nc(N)nc(CCl)n1,0.4,12.8,44.8*,0.5
CC1Oc2cc(Cl)ccc2N(Cc2cccc(F)c2)C1=O (stereo unspecified),-0.1,-8.3,7.6,2.6
COc1ccc(-c2noc(-c3ccco3)n2)cc1,-0.1,-10.2,60.2*,-10.2
Cc1csc(NC(=O)c2cc3c(s2)CCC(C)C3)n1 (stereo unspecified),-0.1,-3.2,74.4*,-5.8
CCN(CC)c1ccc(Nc2ncnc3ccc(Br)cc23)cc1,-0.4,3.6,7.0,0.4
Cc1c(C(C)NC(=O)c2cc(COc3cccc4cnccc34)on2)cnn1C (stereo unspecified),0.1,11.6,43.0*,-1.2
Cc1ccc(NC(=O)c2sc3nc(-c4ccccc4)cn3c2C)nc1,0.2,10.1,-24.8,1.9
CC(C)NS(=O)(=O)c1ccc(Cc2ccc(S(=O)(=O)NC(C)C)cc2)cc1,0.1,5.2,34.6*,0.7
CC(C)C(=O)NC(c1ccc(Cl)cc1)c1ccc2cccnc2c1O (stereo unspecified),-1.6,12.2,85.2*,1.1
CCC(C)(C)c1ccc(OC(=O)CCN2C(=O)C3C4C=CC(C5CC45)C3C2=O)cc1 (stereo unspecified),-0.1,9.7,-4.1,-0.6
CC(C)c1nnc(NC(=O)c2ccc(Cl)cc2Cl)s1,0.0,-10.8,-37.7,-0.3
O=C(NCc1ccccc1)c1ccnc(-c2cccs2)c1,0.3,31.1,-5.4,-1.4
Oc1c(C(c2ccncc2)N2CCCC2)ccc2cccnc12 (stereo unspecified),-0.1,76.1*,12.1,-0.3
O=S(=O)(NCc1ccc2c(c1)OCO2)c1ccc(Cc2ccc(S(=O)(=O)NCc3ccc4c(c3)OCO4)cc2)cc1,0.2,12.5,37.6*,1.7
CCC(C)(C)c1ccc(OCCOCC[n+]2ccccc2)c(C(C)(C)CC)c1,0.2,1.5,77.2*,3.3
CCOc1ccc(N2C(=O)/C(=C/c3ccc(-c4ccc(Br)cc4)o3)C=C2c2ccccc2)cc1,-0.1,0.1,1.4,-1.5
O=C(C1CCC1)N1CCOc2ccc(CN3CCN(c4ccccn4)CC3)cc2C1,-0.1,-4.3,3.1,-1.5
COc1ccc2nc(N3CCC(NC4CCCCCC4)CC3)nc(C)c2c1,0.3,11.5,13.4,-0.1
CN1CCC(N(C)Cc2cccc(Br)c2)CC1,-0.2,34.5,-3.2,0.4
SMILES,FBW7 activator,MITF primary,TEAD-YAP inh,GPR151 activ
CCOC(=O)N1CCN(S(=O)(=O)c2ccc(C(=O)Nc3ccc(F)cc3)cc2)CC1,0.0,4.1,41.0*,0.3
CC1=CC(C)(C)N2C(=O)C(=O)c3cc(OC(=O)c4ccccc4F)cc1c32,-0.3,5.1,45.0*,-0.4
Cc1cc(C)c2c3c1C1C=CCC1CN3C(C(=O)O)C1CC=CC21 (stereo unspecified),2.5*,25.0,-1.6,0.1
CC(C)(C)NS(=O)(=O)c1ccc(Cc2ccc(S(=O)(=O)NC(C)(C)C)cc2)cc1,-0.1,-3.7,37.4*,-1.1
NC(=O)c1ccc(-c2nc(Nc3ccc(N4CCOCC4)cc3)c3[nH]cnc3n2)cc1,-0.1,-1.6,72.7*,1.0
COc1cccc(NC(=O)c2ccc(C)cc2)c1,0.0,5.8,61.6*,-9.6
COc1cc(/C=C2\SC(=Nc3cccc(C(=O)O)c3)N(C)C2=O)cc(OC)c1OC,-0.2,5.8,8.4,2.1
COc1ccc2occ(C(=O)c3oc4ccc(Cl)cc4c3N)c2c1,0.0,-10.1,57.0*,-0.8
Cc1ccc2oc(-c3ccc(N)cc3)nc2c1,-0.1,5.1,69.5*,-7.3
Cc1cc(N)n(-c2ccccc2[N+](=O)[O-])n1,0.1,-0.9,3.1,1.6
CC(=O)N(/N=C1\Sc2ccccc2C1=O)c1ccc(Br)cc1,-0.3,27.4,-12.1,0.0
COc1ccc(-n2nc(C(=O)NCC(=O)N3CCC(C(N)=O)CC3)c3ccccc3c2=O)cc1Cl,-0.1,3.4,3.4,1.1
O=C(N/N=C/c1ccc(O)cc1O)c1cccs1,-0.1,82.5*,-25.3,-4.5
COc1ccc(Cl)cc1Nc1nc(-c2c(C)nc3cc(C)ccn23)cs1,0.0,8.5,3.6,-0.3
CC(=O)Nc1ccc(Nc2nc(Nc3cnccn3)nc3c2ncn3-c2ccsc2)cc1,3.7*,7.0,28.9,4.1
CCOC(=O)c1sc2c(c1NC(=O)c1ccc(Cl)cc1)CCCC2O (stereo unspecified),0.8,8.0,-5.0,1.8
Cc1[nH]c2ccc(-c3nnc(SCC(=O)N(C(C)C)C(C)C)o3)cc2c1C,0.1,17.8,35.9*,-1.2
C=CCN1C(=O)/C(=C/c2ccc(OC(C)=O)c(OCC)c2[N+](=O)[O-])SC1=S,-0.5,20.6,37.0*,0.2
COc1cccc(OCCCOc2ccc([N+](=O)[O-])cc2)c1,0.1,9.4,-0.6,3.4
O=C(CCN1CCN(c2ccccc2)CC1)N/N=C/c1ccc(O)c(O)c1O,-0.6,70.0*,3.8,1.3
Cc1ccccc1-n1ncc(C(C)NC(=O)c2cccs2)c1C (stereo unspecified),-0.2,-11.7,-11.5,-0.9
COCCNc1oc(-c2ccccc2)nc1S(=O)(=O)c1ccc(Cl)cc1,-0.9,3.7,-2.2,-1.4
Cc1cccc(CN2CCN(C(=O)c3cccc(Cl)c3)CC2)c1,-0.2,42.3,8.7,0.6
CC(=O)c1cccc(NC(=O)CCc2ccc(S(=O)(=O)NC(C)(C)C)cc2)c1,0.1,19.1,8.8,-2.6
CCSCCOC(=O)C1=C(C)NC(=O)CC1c1cccc(Cl)c1Cl (stereo unspecified),0.0,-1.5,2.0,0.1
SMILES,FBW7 activator,MITF primary,TEAD-YAP inh,GPR151 activ
CC[n+]1c(/C=C2\C=Cc3cc(C)ccc3N2C)sc(C)c1C,-0.3,18.9,60.7*,2.5
CCN(CC)C(=O)N1c2ccccc2C=Cc2ccccc21,-0.1,-2.0,62.0*,0.0
CC(=O)Oc1ccc(C(=O)Nc2ccc3ccccc3c2)cc1,-0.4,-17.1,35.5*,-1.3
O=C(Cn1ccc(C(F)(F)F)n1)N/N=C/c1ccc(O)c(O)c1O,-1.2,65.2*,0.4,0.2
O=C(O)c1cccc2[nH]c(C(F)(F)F)nc12,0.2,15.6,11.5,0.7
Cc1ccccc1NS(=O)(=O)c1ccc2ccccc2c1,0.1,11.9,2.8,0.0
O=Cc1ccccc1Nc1cc(NC(=O)Cc2ccc3c(c2)OCO3)ncc1Cl,-0.4,14.3,57.2*,-1.1
Cc1c(C(=O)N/N=C/c2cccc([N+](=O)[O-])c2)no[n+]1[O-],-0.5,-8.7,-5.8,-0.5
Cc1ccc(OCC(=O)N/N=C/c2cc3c(cc2[N+](=O)[O-])OCO3)cc1C,-0.1,18.3,5.6,-1.2
